# From PubChem BioAssay (NCATS)
# Unmarked numbers belong to inactive results. Results filed as inconclusive are left out. Entries that show only a call come without a potency. Calls of active or inactive are those of the source. Calls come from the whole dose curve; as a rule, active = well fitted curve in the direction sought with a large enough effect; inconclusive = small, poorly fitted or top-dose-only effect, or another doubt; inactive = no such curve, though single readings can be large; an effect the other way counts as inactive or inconclusive. Numbered stars: 1 amine (or outer) side, 2 acyl side, 3 side chain; on linkers, the order of the positions; unused ones are H or OH. Bridge positions count the residues as written; N and C are the ends. Square brackets hold non-standard residues; d marks the D form. Peptide text beside a SMILES is read from it. ξ: configuration not given here. Phe(3R-OH) = O=C([C@@H](N[*:1])[C@H](O[*:3])c1ccccc1)[*:2]; NMeTrp(4-OMe) = CN[C@@H](Cc1c[nH]c2cccc(OC)c12)C(=O)O; ξThr(3R)(O-yl) = C[C@@H](O[*:3])C(N[*:1])C(=O)[*:2]; NMeThr(3ξ) = CN[C@H](C(=O)O)C(C)O; NMeL = CN[C@@H](CC(C)C)C(=O)O; NMeV = CN[C@H](C(=O)O)C(C)C; ξIle = CC[C@H](C)C(N)C(=O)O; ξV = CC(C)C(N)C(=O)O
# Columns and labels:
# [1] = tested on: Zika virus NS2B-NS3 protease (linked construct); assay: Primary screen NINDS Rhodamine qHTS for Zika virus inhibitors (AID 1347160); note: nearly all actives have a fitted effect of over 55% in size; note: potency is the fitted concentration of half-maximal effect
# Summary of the method: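 Enzyme (25 nM, linked NS2B-NS3) was preincubated 15 min with compound in 10 mM Tris-HCl pH 8.0, 0.01% Tween 20. Rhodamine110 substrate (1.5 microM) was then added and fluorescence read at start and after 15 min.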
# [2] = OV-KATE Cancer Cell Toxicity qHTS against the NCATS CANVASS Library (AID 1347345); note: potency is the fitted concentration of half-maximal effect
# Summary of the method: (§1)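 Toxicity is measured over 72 h of compound exposure at 37 degrees C under 5% CO2. Each well holds 1000 cells, pre-incubated for 4 hours before dosing across an 11-point range. CellTiter-Glo luminescence gives viability.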
# [3] = HPAF-II Cancer Cell Toxicity qHTS against the NCATS CANVASS Library (AID 1347346); note: nearly all actives have a fitted effect of over 55% in size; note: potency is the fitted concentration of half-maximal effect
# Summary of the method: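 Using 1000 HPAF-II cells per well, we titrated compounds over 11 concentrations for 72 h at 37 degrees C/5% CO2, with bortezomib as control. Cell survival was quantified by CellTiter-Glo luminescence.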
# [4] = UWB1.289 Cancer Cell Toxicity qHTS against the NCATS CANVASS Library (AID 1347347); note: nearly all actives have a fitted effect of over 60% in size; note: potency is the fitted concentration of half-maximal effect
# Summary of the method: as §1
# [5] = Panc-1005 Cancer Cell Toxicity qHTS against the NCATS CANVASS Library (AID 1347349); note: nearly all actives have a fitted effect of over 60% in size; note: potency is the fitted concentration of half-maximal effect
# Summary of the method: as §1
# [6] = SW1088 Cancer Cell Toxicity qHTS against the NCATS CANVASS Library (AID 1347350); note: nearly all actives have a fitted effect of over 75% in size; note: potency is the fitted concentration of half-maximal effect
# Summary of the method: as §1
# [7] = COV-362 Cancer Cell Toxicity qHTS against the NCATS CANVASS Library (AID 1347352); note: series mostly up to about 38 µM
# Summary of the method: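 Using an ATP-based luminescent reagent after three days of treatment, toxicity is scored across an eleven-concentration range in wells holding 1000 cells each.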
# [8] = HEK293 18hr Apoptosis Induction qHTS against the NCATS CANVASS Library (AID 1347357)
# Summary of the method: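 HEK293 cells (500 per well, DMEM with 10% FBS) were treated with natural products, incubated 18 hours at 37 degrees C, then caspase-3/7 activity was read by Caspase-Glo luminescence after 15 min at room temperature.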
# [9] = HEK293 24hr Apoptosis Induction qHTS against the NCATS CANVASS Library (AID 1347359)
# Summary of the method: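 Caspase-3/7 activation measured as luminescence from the DEVD-based Caspase-Glo reagent, 15 min at room temperature, following 24-hour compound treatment of HEK293 cells.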
# [10] = HEK293 12hr Apoptosis Induction qHTS against the NCATS CANVASS Library (AID 1347361); note: potency is the fitted concentration of half-maximal effect
# Summary of the method: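 Read-out: Caspase-Glo 3/7 luminescence (DEVD substrate), 15 min RT. Preceded by 12 h compound exposure of HEK293, 500 cells/well, 11-pt qHTS titration; doxorubicin titration as control.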
# [11] = target: Luciferin 4-monooxygenase (Photinus pyralis) (UniProt P08659); assay: Firefly luciferase counterscreen qHTS: Assay Interference Panel against the NCATS CANVASS Library (AID 1347363); note: series mostly up to about 57 µM
# Summary of the method: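 Luminescence inhibition readout: compounds (11-point qHTS) sat 15 min at room temperature with substrate mix (0.013 mM luciferin and ATP), then firefly luciferase was added and signal read 5 min later.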
# [12] = KB-3-1 Cancer Cell Toxicity qHTS against the NCATS CANVASS Library (AID 1347366); note: nearly all actives have a fitted effect of over 75% in size; note: potency is the fitted concentration of half-maximal effect
# Summary of the method: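 KB-3-1 cells (500 cells/well) in DMEM + 10% FBS were treated with compounds for 72 hr at 37C, 5% CO2. Viability was read as CellTiter-Glo luminescence after 10 minutes at room temperature.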
# [13] = MCF7 Cancer Cell Toxicity qHTS against the NCATS CANVASS Library (AID 1347369); note: potency is the fitted concentration of half-maximal effect
# Summary of the method: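 MCF7, 500 cells/well; cpds 11-pt qHTS; 72 hr, 37C/5% CO2; CellTiterGlo ATP luminescence.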
# [14] = qHTS for ATAD5 Antagonist screened against the NCATS CANVASS Library (AID 1347370); note: nearly all actives have a fitted effect of over 65% in size; note: potency is the fitted concentration of half-maximal effect
# Summary of the method: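 HEK293T-ATAD5 luc reporter, 2000 cells/well; 5hr attach; cpd + 10 uM 5-FUrd; 16hr 37C, 5% CO2. Readouts: CellTiter-Fluor fluorescence (1hr), then Amplite luciferase luminescence (30min RT).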
# [15] = J3T Cancer Cell Toxicity qHTS against the NCATS CANVASS Library (AID 1347371); note: potency is the fitted concentration of half-maximal effect
# Summary of the method: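 ATP-based cytotoxicity in canine J3T cells: 72 hr exposure at 37C, 11-point titration, CellTiterGlo luminescent detection.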
# [16] = target: Nuclear receptor subfamily 1 group I member 3 (Homo sapiens) (UniProt Q14994); assay: qHTS for Constitutive Androstane Receptor (CAR) Agonist screened against the NCATS CANVASS Library (AID 1347373);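 note: every well also contained 1.5 µM PK11195 alongside the test compound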
# Summary of the method: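 In an 11-point concentration series, compounds were incubated 24hr with HepG2 cells carrying hCAR and a CYP2B6-2.2kb reporter, with PK11195 at 1.5uM final. A CellTiter-Fluor viability read preceded the ONE-Glo luminescence read.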
# [17] = 10-beta competent E. coli microbial cell viability qHTS against the NCATS CANVASS Library (AID 1347376); note: series mostly up to about 46 µM
# Summary of the method: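 Overnight 37C exposure of 10-beta E. coli (0.2 OD) to an 11-point concentration series; ATP-based luminescence after 20 min room-temperature reagent incubation; daunomycin as control.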
# [18] = qHTS for Inflammasome Signaling Inhibitors: IL-1-beta AlphaLISA screen against the NCATS CANVASS Library (AID 1347379);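 note: human THP-1 cells primed with LPS then triggered with ATP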;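 for potency: secreted IL-1B measured as AlphaLISA emission at 615 nm; potency is the fitted concentration of half-maximal effect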
# Summary of the method: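 THP-1, 1 hr compound pre-incubation, then LPS 250 ng/mL + ATP 1.25 mM (final); 16 hr total with compound; IL-1B AlphaLISA, ex 680/em 615 nm; 11-point qHTS, up to 57.5 uM final.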
# [19] = Inflammasome Signaling qHTS Counterscreen: IL-1-beta AlphaLISA counterscreen against the NCATS CANVASS Library (AID 1347381);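 note: cell-free check with purified IL-1β in medium and no THP-1 cells; series mostly up to about 57 µM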
# Summary of the method: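 Here, no cellular stimulation occurs; compounds in an 11-point series meet 4 pg purified IL-1-beta directly. Bead-based AlphaLISA detection follows (1 h acceptor/antibody, then 30 min donor, dark, room temperature), with excitation at 680 nm.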
# [20] = Vero-766 cells viability qHTS against the NCATS CANVASS Library: Counterscreen for Zika virus inhibition assay (AID 1347394); note: series mostly up to about 46 µM; nearly all actives have a fitted effect of over 60% in size
# Summary of the method: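 Uninfected Vero 766 (African green monkey) cells, 1000/well, attached overnight, then exposed 72 h at 37C to compounds (11-point qHTS). Viability read by CellTiter-Glo luminescence; media-only wells served as 100% inhibition.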
# Chain of Nuclear receptor subfamily 1 group I member 3 (Homo sapiens) (Q14994 whole entry, looked up): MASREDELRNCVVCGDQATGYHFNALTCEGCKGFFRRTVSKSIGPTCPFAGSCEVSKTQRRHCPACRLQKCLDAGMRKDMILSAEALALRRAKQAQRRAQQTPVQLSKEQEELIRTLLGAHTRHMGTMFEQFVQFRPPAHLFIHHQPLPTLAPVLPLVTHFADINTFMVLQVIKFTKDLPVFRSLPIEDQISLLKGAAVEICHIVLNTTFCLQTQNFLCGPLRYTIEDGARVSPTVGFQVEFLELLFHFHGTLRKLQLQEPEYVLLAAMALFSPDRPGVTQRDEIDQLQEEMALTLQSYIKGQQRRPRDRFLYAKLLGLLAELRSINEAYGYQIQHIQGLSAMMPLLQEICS
# Chain of Luciferin 4-monooxygenase (Photinus pyralis) (P08659 whole entry, looked up): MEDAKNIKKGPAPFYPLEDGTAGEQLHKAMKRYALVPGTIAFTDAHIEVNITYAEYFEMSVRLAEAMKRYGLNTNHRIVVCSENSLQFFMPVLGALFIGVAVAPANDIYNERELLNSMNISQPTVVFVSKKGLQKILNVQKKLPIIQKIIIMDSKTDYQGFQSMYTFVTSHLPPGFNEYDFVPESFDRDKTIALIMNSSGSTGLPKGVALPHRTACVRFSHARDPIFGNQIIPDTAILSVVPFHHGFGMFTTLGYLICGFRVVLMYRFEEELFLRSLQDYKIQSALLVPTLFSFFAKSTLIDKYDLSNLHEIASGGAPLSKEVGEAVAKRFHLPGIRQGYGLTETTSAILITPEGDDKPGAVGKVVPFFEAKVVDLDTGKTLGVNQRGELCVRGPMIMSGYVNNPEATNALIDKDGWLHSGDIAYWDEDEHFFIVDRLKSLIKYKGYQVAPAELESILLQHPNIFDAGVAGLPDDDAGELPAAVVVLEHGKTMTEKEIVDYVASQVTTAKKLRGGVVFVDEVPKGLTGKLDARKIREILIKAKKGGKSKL
Structure (SMILES),Potency [1],Potency [2],Potency [3],Potency [4],Potency [5],Potency [6],Potency [7],Potency [8],Potency [9],Potency [10],Potency [11],Potency [12],Potency [13],Potency [14],Potency [15],outcome [16],outcome [17],Potency [18],outcome [19],Potency [20]
C=C[C@]1(C)CC[C@@H]([C@H](C)C(=O)/C=C/C(C)C)O1,inactive,inactive,inactive,inactive,inactive,inactive,inactive,inactive,inactive,inactive,inactive,inactive,inactive,inactive,inactive,inactive,inactive,inactive,inactive,inactive
CC[C@H](C)C(NC(=O)[C@@H](NC)C(C)C)C(=O)NC1C(=O)N(C)[C@@H](C(C)O)C(=O)N[C@@H](C(C)C)C(=O)N(C)[C@@H](CC(C)C)C(=O)NC(C(C)C)C(=O)N(C)[C@@H](C(C)C)C(=O)N(C)[C@@H](Cc2c[nH]c3cccc(OC)c23)C(=O)N[C@@H](C(C)C)C(=O)N[C@@H]([C@H](O)c2ccccc2)C(=O)N[C@@H](C(C)C)C(=O)O[C@@H]1C (stereo partly drawn) (H-[NMeV][ξIle][ξThr(3R)(O-yl)][NMeThr(3ξ)]V[NMeL][ξV][NMeV][NMeTrp(4-OMe)]V[Phe(3R-OH)]V; ester 3-C),inactive,inactive,11.9 µM (active),inactive,inactive,inactive,inactive,inactive,inactive,inactive,inactive,inactive,inactive,inactive,inactive,inactive,,inactive,inactive,inactive
C[C@H]1C[C@@H]([C@@H]2CC[C@]34O[C@H](CC[C@@]35C[C@H](C)C(=O)O5)CN24)OC1=O,inactive,inactive,inactive,inactive,inactive,inactive,inactive,inactive,inactive,inactive,inactive,inactive,inactive,inactive,inactive,inactive,inactive,inactive,inactive,inactive
C/C=C/c1cc(OC)c2c(c1)[C@@H](C)[C@H](c1ccc(O)c(OC)c1)O2,55.3 µM (active),inactive,inactive,inactive,inactive,inactive,inactive,inactive,inactive,inactive,inactive,inactive,inactive,inactive,inactive,inactive,inactive,inactive,inactive,inactive
Oc1ccc(/C=C2/c3cc(O)cc(O)c3C(c3ccc(O)cc3)[C@H]2c2cc(O)cc(O)c2)cc1 (some centres not stated),27.7 µM (active),inactive,inactive,3.75 µM (active),,inactive,inactive,inactive,inactive,inactive,inactive,,inactive,inactive,inactive,inactive,inactive,inactive,inactive,inactive
CC1=CC2=C[C@H](C)C[C@@]23OC(=C(C)C3=O)CC(C)(C)/C=C/C1=O,55.3 µM (active),0.838 µM (active),0.668 µM (active),,0.943 µM (active),5.95 µM (active),,,,0.935 µM (active),inactive,2.64 µM (active),1.65 µM (active),0.933 µM (active),0.935 µM (active),inactive,inactive,1.09 µM (active),inactive,
